Assay [1] concerns Human papillomavirus type 1a protein E7 (residues 44-93). The assay is described as follows: HPV1a E7 fragment binders on microarrays, primary screen, biochemical, small-molecule microarray, residues 44-93, 635 nm fluorescence (AID 1108).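 Note: E7 fragment applied at 1 µg/mL in TBST for 1 h at 4 C; score combines spot fluorescence with its signal to noise ratio.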 Conditions: small-molecule microarray binding, fluorescence 635 nm; higher = more signal.
Assay [2] can be described thus: modulators of HCV replicon luciferase signal, primary screen, HCV replication inhibitor project, Huh7 cells, luciferase reporter (AID 1109).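 Note: huh7 hepatoma cells harbouring a luciferase neomycin HCV replicon reporter; luciferase luminescence as measure of HCV replicon replication; test concentration not given here.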 To be noted: 48 h, higher = more signal. (In general: In antiviral work, replicon cells carry a viral genome segment that copies itself.)
Assay [3] addresses Left-right determination factor 2 (Homo sapiens) (UniProt O00292). The assay is described as follows: LEFTY2 binders on small-molecule microarrays, primary screen, biochemical, small-molecule microarray, 635 nm fluorescence scan (AID 1110). Conditions: LEFTY2 binding, higher = more signal.
Assay [4] deals with Calmodulin-1 (Homo sapiens) (UniProt P0DP23). The experiment in a line: CALM1 binders on microarrays, EGTA buffer, profiling panel, biochemical, small-molecule microarray, Cy5-labelled CALM1 (AID 1111).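 Note: labelled calmodulin applied in Tris saline Tween buffer holding calcium plus EGTA and DTT.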 To be noted: Cy5-CALM1 binding fluorescence, higher = more signal.
Assay [5] shares this target. The assay is described as follows: calcium-bound CALM1 binders on microarrays, profiling panel, artefact control for SMM control-protein annotation, biochemical, small-molecule microarray, Cy5-labelled CALM1, plus calcium (AID 1112).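 Note: score merges spot fluorescence with signal to noise from triplicate slides.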 Conditions: Cy5-CALM1 binding fluorescence, higher = more signal.
The nature of assay [6]: small-molecule microarray binders of probe aWnt5a, primary screen, biochemical, biotinylated probe, 635/667 nm fluorescence (AID 1113).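 Note: score merges 667 nm fluorescence intensity with signal-to-noise per printed feature.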 To be noted: higher = more signal.
Assay [7] in a line: small-molecule microarray binders of probe aShh, primary screen, biochemical, biotinylated probe, 635/667 nm fluorescence (AID 1114).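 Note: probe is biotin-labelled aShh protein from a stem cell growth factor screen; measures binding of labelled protein to compounds printed on the slide; score merges feature fluorescence at 667 nm with signal-to-noise.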 To be noted: higher = more signal.
The nature of assay [8]: small-molecule microarray binders of probe aNog, primary screen, biochemical, biotinylated probe, 635/667 nm fluorescence (AID 1115).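 Note: probe is biotinylated aNog protein used at 0.15 µg/mL for 1 h at 4 C; z-score combines 667 nm fluorescence of each spot with its signal to noise.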 To be noted: higher = more signal.
The target in assay [9] is Torsin-1A-interacting protein 1 (Homo sapiens) (UniProt Q5JTV8). The assay is described as follows: LAP1 binders from COS7 cell lysate, primary screen, small-molecule microarray, 635/667 nm fluorescence (AID 1116). Conditions: COS7-hLAP1 lysate binding, 635 nm fluorescence, higher = more signal.
Assay [10] deals with Alpha-bungarotoxin (Bungarus multicinctus) (UniProt P60615). The assay is described as follows: alpha-bungarotoxin binders on microarray, profiling panel, artefact control for SMM control protein annotation, biochemical, small-molecule microarray, Alexa647 label, 635/667 nm fluorescence (AID 1117). Conditions: alpha-BTX-A647 binding fluorescence, higher = more signal.

Our source for the composite z-score and z-score values is PubChem BioAssay.

Alpha-bungarotoxin (Bungarus multicinctus), sequence (P60615 whole entry, looked up): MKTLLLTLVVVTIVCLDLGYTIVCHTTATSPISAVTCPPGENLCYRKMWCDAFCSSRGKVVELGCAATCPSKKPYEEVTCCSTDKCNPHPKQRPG
Left-right determination factor 2 (Homo sapiens), sequence (O00292 whole entry, looked up): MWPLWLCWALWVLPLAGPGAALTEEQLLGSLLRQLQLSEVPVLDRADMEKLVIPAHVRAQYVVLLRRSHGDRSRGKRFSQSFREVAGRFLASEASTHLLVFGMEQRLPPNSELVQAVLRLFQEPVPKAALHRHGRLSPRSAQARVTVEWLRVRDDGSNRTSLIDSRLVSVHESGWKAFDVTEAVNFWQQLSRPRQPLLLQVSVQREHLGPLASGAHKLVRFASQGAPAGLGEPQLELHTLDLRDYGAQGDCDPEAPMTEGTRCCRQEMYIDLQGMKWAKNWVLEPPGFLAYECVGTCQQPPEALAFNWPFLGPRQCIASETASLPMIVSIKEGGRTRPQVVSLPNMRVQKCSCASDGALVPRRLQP
Torsin-1A-interacting protein 1 (Homo sapiens), sequence (Q5JTV8 whole entry, looked up): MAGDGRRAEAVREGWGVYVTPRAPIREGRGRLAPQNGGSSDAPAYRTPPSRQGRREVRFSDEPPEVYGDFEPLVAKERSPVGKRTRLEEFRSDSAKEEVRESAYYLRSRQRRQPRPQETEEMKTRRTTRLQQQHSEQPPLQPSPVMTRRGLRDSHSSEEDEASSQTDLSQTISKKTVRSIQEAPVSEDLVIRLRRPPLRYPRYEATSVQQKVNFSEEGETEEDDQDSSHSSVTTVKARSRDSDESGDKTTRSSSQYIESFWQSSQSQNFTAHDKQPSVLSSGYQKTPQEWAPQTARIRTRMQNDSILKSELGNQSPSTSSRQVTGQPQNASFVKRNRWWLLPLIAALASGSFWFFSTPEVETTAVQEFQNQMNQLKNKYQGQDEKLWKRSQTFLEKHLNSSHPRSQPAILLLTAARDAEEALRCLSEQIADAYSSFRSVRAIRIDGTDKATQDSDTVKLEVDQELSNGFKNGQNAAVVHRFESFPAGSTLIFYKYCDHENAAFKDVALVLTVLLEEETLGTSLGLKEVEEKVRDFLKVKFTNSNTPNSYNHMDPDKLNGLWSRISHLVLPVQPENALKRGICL

Turning to `CC1CC/C=C\[C@H]2OC34C=CCN(c5ccc(Cl)cc5)C(=O)[C@H]3N(CCCCCO)C(=O)[C@]4(C)C2C(=O)O1` (stereo not given in full), the composite z-score in assay [1] is -0.826; in [3] it was -2.19; in assay [4] it was -0.471; in assay [5], 0.432; in [6], -0.247; in assay [7], -0.0626. Also, the composite z-score in [8] was -0.163; in [9], -0.614; in assay [10] it was -1.16. Besides, the z-score in [2] was determined as 0.315.

`O=c1n(-c2ccccc2)c(=O)n2n1CC(COc1ccccc1)=C([C@H](O)CCc1ccccc1)[C@@H]2CO`: the composite z-score was 0.676 in [1]; 0.892 in assay [3]; -0.833 in assay [4]; -0.556 in [5]; -0.0269 in assay [6]; -0.338 in assay [7]. The composite z-score was -0.588 in [8], 0.0355 in assay [9] and 0.5 in assay [10]. Further, in [2], the z-score is -2.17.

`COC(=O)[C@@]1(Cc2ccc(OC)cc2)[C@H]2c3cc(C(=O)N4CCCC4)n(Cc4cccc5ccccc45)c3C[C@H]2CN1C(=O)c1ccccc1`: the composite z-score in assay [1] is 0.764; in [3], -0.58; in [4] it was 1.38; in assay [5], 0.498; in assay [6], 0.0913; in [7], 0.521. Besides, the composite z-score turned out to be 1.95 in [8], 1.3 in assay [9] and 0.716 in [10]. Also, in assay [2], the z-score is -0.356.

Consider `NC(=O)NCC#Cc1ccc2c(c1)[C@]1(C(=O)N2)[C@H](C(=O)O)[C@H]2C(=O)O[C@H](c3ccccc3)[C@H](c3ccccc3)N2[C@@H]1c1ccc(OCCO)cc1`, for which the composite z-score in assay [1] was 1.05; in assay [3] it was -0.288; in assay [4], 0.382; in [5], 0.117; in assay [6], 0.0077; in assay [7], 0.13. Moreover, the composite z-score in assay [8] is -0.265; in assay [9], 0.324; in assay [10] it was 2.01. Further, the z-score in assay [2] is -0.327.

Turning to `C[N+](C)(C)CCCC[C@@H]1NC(=O)[C@H]2C[C@@H](C(=O)NCCCCCCN)[C@@H](c3ccc(O)cc3)N2C1=O`, the composite z-score is 1.17 in assay [1]; 0.0608 in assay [3]; 0.756 in assay [4]; 0.342 in assay [5]; 0.127 in [6]; 0.541 in [7]. Further, the composite z-score in assay [8] worked out at 0.0561; in [9], 0.567; in assay [10] it was 0.925. The same compound had a z-score in assay [2] of -0.481.

For the compound `[N-]=[N+]=NCc1ccccc1C[C@@]1(C(=O)NCc2ccccc2)N=C(c2ccc(OCCCO)cc2)O[C@@H]1c1ccccc1N=[N+]=[N-]`, the composite z-score was 1.41 in [1]; -0.346 in assay [3]; 1.31 in assay [4]; 0.845 in assay [5]; 0.0839 in assay [6]; 0.108 in [7]. The composite z-score in assay [8] is 1.29; in assay [9] it was 1.45; in assay [10] it was 0.937. Further, in assay [2], the z-score was -2.26.

Consider `CCOC(=O)C1=C[C@@H](c2ccccc2)N(S(=O)(=O)c2ccc(C)cc2)[C@H]1c1ccccc1Cl`, for which the composite z-score was 1.32 in [1]; 0.553 in [3]; 1.06 in assay [4]; -0.651 in assay [5]; -0.0161 in [6]; 0.0121 in assay [7]. The results for the composite z-score in [8], in assay [9] and in assay [10] were -0.0784, 0.731 and 1.04, respectively. The compound further came in with a z-score in assay [2] of -1.55.

For `CC(c1ccccc1)C(O)C1C=CC2C(=O)N(c3ccccc3)C(=O)C2N1Nc1ccc([N+](=O)[O-])cc1` (stereo not given), the composite z-score in assay [1] was 1.46; in assay [3] it was 0.365; in assay [4], 0.93; in [5], 0.328; in [6] it was -0.001; in [7], -0.0146. For the same compound, the composite z-score in [8] is 0.457; in assay [9], 0.464; in [10] it was 1.53. In assay [2], this compound showed a z-score of -0.0504.

In the case of `CO[C@H]1O[C@H](CO)[C@@H](OC(=O)Nc2ccc3c(c2)OCO3)[C@H](OC(=O)c2cc3ccccc3[nH]2)[C@H]1OC(=O)c1cc2ccccc2[nH]1`, the composite z-score in assay [1] is -0.343; in assay [3], 0.117; in assay [4], -0.418; in assay [5], -0.83; in assay [6] it was -0.168; in assay [7], -0.0709. Moreover, the composite z-score in assay [8] was -0.315; in assay [9], 0.0724; in assay [10] it was 0.279. This compound gave a z-score in [2] of -1.99.

For the compound `O=C(CS)NCCCCCCNC(=O)[C@H]1C[C@H]2C(=O)N[C@@H](Cc3ccccc3)C(=O)N2[C@H]1c1ccc(O)cc1`, the composite z-score in assay [1] was 1.39; in assay [3], 0.656; in assay [4], -0.123; in assay [5], -0.426; in assay [6], -0.1; in [7], -0.339. Besides, the composite z-score in assay [8] is -0.493; in [9] it was 0.0397; in [10], 0.329. This compound showed a z-score in assay [2] of -0.53.

On to `C=CCOC(=O)[C@H]1[C@@H]2C(=O)O[C@@H](c3ccccc3)[C@@H](c3ccccc3)N2[C@@H](c2ccc(OCCOC(=O)[C@H]3C[C@H]4C(=O)N[C@@H](CC(C)C)C(=O)N4[C@H]3c3cccc(OCCO)c3)cc2)[C@]12C(=O)Nc1ccc(I)cc12`, for which the composite z-score was 1.31 in assay [1]; 1.08 in assay [3]; 0.621 in assay [4]; 0.0537 in assay [5]; -0.168 in assay [6]; -0.0769 in assay [7]. Besides, the composite z-score in [8] was -0.141; in assay [9], -0.302; in [10] it was 0.473. The compound also displayed a z-score in [2] of -1.51.

Turning to `CC(CO)N1C(=O)[C@@H]2[C@H]3C(=O)OCC=C[C@H]3OC23C=CCN(C(C)(C)C)C(=O)[C@@H]13` (stereo not given in full), the composite z-score is -1.89 in [1]; -0.7 in assay [3]; -0.119 in assay [4]; -0.72 in assay [5]; 0.308 in assay [6]; -0.289 in assay [7]. The composite z-score is -0.158 in assay [8], -1.13 in assay [9] and 0.193 in assay [10]. The same compound showed a z-score in assay [2] of -0.619.

Take `CCOC(=O)c1ccc(NC(=O)O[C@H]2[C@H](OC(=O)Nc3ccc4c(c3)OCO4)[C@H](OC(=O)Nc3ccc4c(c3)OCO4)[C@@H](OC)O[C@@H]2CO)cc1`: the composite z-score was 1.03 in assay [1]; 0.803 in assay [3]; 1.41 in assay [4]; -0.179 in assay [5]; 0.0771 in assay [6]; 0.369 in assay [7]. Moreover, the composite z-score came to 0.252 in assay [8], 0.645 in [9] and 1.22 in assay [10]. The z-score in assay [2] was 0.295.

`COC(=O)[C@@]1(Cc2ccc(F)cc2)[C@H]2c3cc(C(=O)N(C)C)n(CCc4ccc(O)c(OC)c4)c3C[C@H]2CN1C(=O)c1ccccc1`: the composite z-score is 0.768 in assay [1]; 0.543 in [3]; 0.187 in assay [4]; -0.323 in assay [5]; 1.2 in assay [6]; 2.74 in [7]. The composite z-score in assay [8] was 2.48; in [9] it was 0.279; in assay [10], 0.434. Besides, the z-score in [2] came out at 1.09.

Regarding `CCOC(=O)C[C@H]1[C@H](OC(=O)c2ccccc2-c2ccccc2)[C@@H](NC(=O)c2ccc(-c3ccccc3)cc2)c2cc(OCCCO)ccc2N1C(=O)c1ccc2ccccc2n1`, the composite z-score in [1] was 0.521; in assay [3], 0.465; in [4] it was 0.105; in [5], -0.09; in assay [6] it was -0.0445; in assay [7], -0.0035. Also, the composite z-score in [8] was 0.233; in assay [9] it was -0.0823; in assay [10], 1.86. For the same compound, the z-score in [2] is -1.24.

`C=CCN1Cc2ccccc2[C@H]2OC(c3ccc(OCCCO)cc3)=N[C@@]2(CC=C)C1=O`: the composite z-score in assay [1] was 1.46; in assay [3], 0.725; in assay [4], 3.19; in assay [5], 1.43; in assay [6] it was -0.0478; in assay [7] it was 0.14. The composite z-score in [8] was -0.44; in assay [9] it was -0.0689; in assay [10], 1.36. The compound further had a z-score in assay [2] of -1.74.

With `C=C(C(=O)CC[C@@H](OC(C)=O)c1ccc(CO)o1)C(C)C`, the composite z-score in [1] is -0.306; in assay [3], 0.13; in assay [4], -0.299; in assay [5] it was -0.89; in assay [6], -0.1; in assay [7], 0.213. For the same compound, the composite z-score stood at 0.149 in [8], 1.73 in assay [9] and 0.844 in assay [10]. The z-score in assay [2] is -1.25.
